Screening results as filed in PubChem BioAssay.
Pf growth 48h – inhibits P. falciparum growth in the first generation, 48 h; P. falciparum luciferase growth in erythrocytes, 48 h; Potency, µM (titrated, usually from 28.7 µM), inactives show at the highest dose activity change, negative = inhibition, most hits filed as inhibitors; 310,000 tested, 5.9% active; AID 504832; also: potency is read from the fitted curve at half-maximal effect; % is scaled to controls: 0 for no effect and ±100 for the full control effect
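Firefly luciferase activity from engineered P. falciparum reports growth; inhibitors lower the luminescent signal. Cultures contained 2% hematocrit erythrocytes at 0.1% final parasitemia.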
HCV inh – inhibitors of hepatitis C virus infection | Huh7.5.1 HCVcc-Cre infection, luciferase reporter, 44 h | Potency, µM (series often up to 41.8 µM), for the others: at the top dose activity change, negative = inhibition, hits mostly inhibitors | 340,000 tested, 3.4% active; also: potency is read from the fitted curve at half-maximal effect; % is scaled to controls: 0 for no effect and ±100 for the full control effect
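Infectious HCV cell culture screen: compound-treated cells (1,000/well, pre-plated 4 h) are infected with HCVcc-Cre at roughly 0.5 moi and grown 44 h. Infection is quantified by luciferase signal after 15 min substrate incubation at room temperature.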
Pf growth 96h – P. falciparum growth inhibition at 96 hour, primary screen for plastid delayed-death inhibitors; P. falciparum luciferase reporter growth, 96 h; Potency, µM (doses to about 28.7 µM), for inactives: at the highest dose activity change, negative = inhibition, usual class: inhibitors; 320,000 tested, 6.9% active; also: potency is read from the fitted curve at half-maximal effect; % is scaled to controls: 0 for no effect and ±100 for the full control effect
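96 h incubation, 37 C, 5% CO2, of luciferase-reporter P. falciparum-infected RBCs (2% hematocrit, 0.05% parasitemia final) with test compounds; endpoint luminescence.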
HCMV inh – human cytomegalovirus inhibition; HFF cells, HCMV-luciferase reporter, 72 h; stronger effect = lower value; activity change, negative = inhibition, % at 57.5 µM; 410,000 tested, 4.5% active; in the data active = activity change below about -60%; inconclusive = no clear call, values can overlap the other calls; inactive = above about -39%; also: % is scaled to controls: 0 for no effect and ±100 for the full control effect
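Inhibition of viral replication was scored as loss of reporter luminescence in HFFs infected with HCMV-luciferase (MOI 1 PFU/cell) for 72 h; compounds tested at 2 doses, normalized to buffer and Salinomycin controls.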
Shiga inhibitor – Shiga toxin inhibition | 290,000 tested, 9.2% active | AID 2315 | Vero cells, Shiga toxin protein synthesis inhibition reporter | inhibition, % at 38.7 µM; in the data active = inhibition mostly above about 28%, no sharp cut-off; inactive = mostly below about 43%; also: 0% is about no effect
Cycloheximide cs – affects cycloheximide protein synthesis inhibition readout, counter-screen. cell reporter, cycloheximide protein synthesis inhibition counterscreen. max response, %. 300,000 tested, 12% active; in the data active = max response mostly above about 13%, no sharp cut-off; inactive = mostly below about 14%; also: read at 38.3 µM for the half of the compounds with a filed dose; 0% is about no effect
Active calls of the source: *; i = inactive; ? = inconclusive; . = no result shown; [ ] = another dose, or the depositor's remark. In the library only some 21% were active in any assay of this set; here they are far more common. Unless noted, calls follow the shape of the dose curve; as a rule, active = well fitted inhibition curve with a large enough effect; inconclusive = small, poorly fitted or top-dose-only effect, or another doubt; inactive = no such curve, though single readings can be large or run the other way.

SMILES	Pf growth 48h	HCV inh	Pf growth 96h	HCMV inh	Shiga inhibitor	Cycloheximide cs
CCc1nc2c(OCc3ccc(OC)cc3)cccn2c1N(C)C(=O)c1ccncc1	.	.	.	-2.4	.	.
COc1ccccc1CNC(=O)CSc1ccc(Br)cc1	-5.7%	-6.9%	-13.5%	?	18.1	1.2
Cc1nc(NC(=O)c2ccccc2)sc1-c1csc(Nc2ccc(F)cc2)n1	?	.	3.7µM*	.	21.9	10.0
CCN(CC)S(=O)(=O)c1ccc(/C=C/C(=O)Nc2ccc(N3CCOCC3)cc2)cc1	10.4µM*	12.6µM*	1.85µM*	-83.2*	15.9	-0.9
CCS(=O)(=O)N1Cc2ccccc2CC1C(=O)Nc1ccc(F)c(F)c1F (stereo unspecified)	1.0%	1.5%	17.8%	0.8	44.4	24.5*
O=C(c1ccc(Cl)cc1)N1CCN(C(=O)C2CCCCC2)CC1	8.3%	10.3%	5.86µM*	51.5	-6.6	2.9
Cc1cc(Cc2ccc([N+](=O)[O-])cc2)c(C)cn1	-14.3%	0.6%	5.0%	25.2	.	-5.2
Cc1cccn2c(=O)c(/C=C(\C#N)C(N)=O)c(N3CCN(Cc4ccc5c(c4)OCO5)CC3)nc12	9.28µM*	?	10.4µM*	-80.0*	-12.9	-4.3
CCOC(=O)Cc1csc(NC(=O)c2cc3ccccc3o2)n1	119.8%	-2.5%	-25.7%	6.9	53.6*	23.2*
Cc1cc(C)nc(NS(=O)(=O)c2ccc(NC(=O)c3ccccc3O)cc2)n1	.	.	.	6.0	.	.
CCC(C)(C)c1ccc(OCCCC[n+]2ccc(C)cc2)c(C(C)(C)CC)c1	1.85µM*	?	3.7µM*	-97.3*	-20.9	-5.2
Cc1ccc2c(COC(=O)c3ccccc3Cl)cc(=O)oc2c1	213.7%	-8.1%	38.6%	-11.7	59.0*	42.1*
Cn1ncc(C(=O)N2CCN(c3ccc(F)cc3)CC2)c1C1CCN(C(=O)OC(C)(C)C)CC1	.	.	.	0.0	.	.
COc1ccc(Nc2nc(N3CCCC3)nc(N3CCOCC3)n2)cc1	.	.	.	-31.7	.	.
O=C(NCCc1ccccn1)c1ccc(OC2CCN(Cc3ccccn3)CC2)cc1	-12.8%	-7.2%	6.7%	-36.8	64.1*	83.1*
O=C(CSc1nccn1Cc1ccco1)Nc1cccc(F)c1	1.3%	?	43.7%	-9.9	38.8*	26.9*
O=C1NC(=O)N(c2ccccc2)C(=O)/C1=C/c1coc2ccc(O)cc2c1=O	-6.2%	4.7%	51.3%	-10.0	28.2*	23.6*
CCn1c(NC(=O)C2CCCCC2)nc2ccccc21	10.4µM*	?	350.6%	-7.4	36.0*	26.1*
CC(C)c1ccc(NC(=O)C2=NNC(=O)CC2)cc1	100.3%	1.6%	140.0%	0.0	97.4*	37.7*
CC1C(=O)N(Cc2ccc([N+](=O)[O-])cc2)c2ccccc2N1C(=O)c1c(F)cccc1F (stereo unspecified)	9.28µM*	?	?	?	-7.4	-2.6
CC1CCCCN1CCNC(=O)C1CCN(S(=O)(=O)c2cccc3cccnc23)CC1 (stereo unspecified)	?	13.5%	4.65µM*	9.0	2.1	-2.2
CC1Cc2ccccc2N1S(=O)(=O)c1cccc(C(=O)N2CCCCC2)c1 (stereo unspecified)	-0.2%	-21.6%	7.1%	-9.1	.	.
CC(C)N1CCCC(C)(C(=O)Nc2ccc3c(c2)OCO3)C1 (stereo unspecified)	.	.	.	20.6	.	.
COc1ccccc1CN(Cc1ccco1)S(=O)(=O)c1ccc(-n2cnnn2)c(OC)c1	13.1µM*	?	?	-28.7	-3.5	-1.5
CCc1ccccc1NC(=O)c1nnn(Cc2ccc(Cl)cc2)c1N	.	.	.	-7.0	.	.
SMILES	Pf growth 48h	HCV inh	Pf growth 96h	HCMV inh	Shiga inhibitor	Cycloheximide cs
O=C(Nc1ccccc1)c1cccc(C(=O)Nc2ccccc2)n1	5.5%	6.8%	?	15.2	-4.8	-2.4
CCOc1ccc(S(=O)(=O)N2CCCCC2)cc1NC(=O)CCc1ccc(OC)cc1	13.1µM*	0.3%	10.4µM*	0.0	.	.
Cc1cccc(N(CC(=O)NCc2ccccc2)S(C)(=O)=O)c1C	.	.	.	15.4	.	.
CCn1cnc2c1c(=O)n(CC(=O)Nc1cc(C)on1)c(=O)n2Cc1ccccc1	?	-23.9%	?	25.3	19.0	-3.0
CN(C)S(=O)(=O)Oc1cccc(C(=O)Nc2ccc(Cl)c(Cl)c2)c1	85.8%	?	-0.9%	?	117.3*	71.7*
CC(=O)c1cnn(-c2c(Cl)cc(Cl)cc2Cl)c1C	-23.3%	-28.0%	?	?	-7.0	-1.0
Cc1onc(-c2ccccc2)c1C(=O)Nc1cccc(OC(C)C)c1	-5.9%	-28.1%	13.1µM*	9.7	1.6	-1.9
Cc1ccc(S(=O)(=O)C(CNC(=O)c2ccc(F)c(F)c2)c2ccco2)cc1 (stereo unspecified)	.	.	.	-15.2	.	.
CCOc1ccc(NC(=O)N[C@@H](Cc2ccccc2)C(=O)O)cc1	13.9%	-0.4%	35.0%	-3.1	11.2	6.9
O=C(NCC1CCCO1)c1ccc2nc(N3CCCCC3)sc2c1 (stereo unspecified)	63.4%	2.8%	-20.5%	-16.8	88.0*	51.1*
CCCCN(C)CCNC(=O)c1ccc(Cn2c(=S)[nH]c3ccc(Br)cc3c2=O)cc1	?	11.2µM*	10.4µM*	15.1	-1.7	7.7
CC1=C(C(=O)OCC(C)C)C(c2ccccc2Cl)NC(=O)N1C (stereo unspecified)	.	?	-40.8%	?	-7.7	5.7
CCN1CCN(c2oc(-c3ccc(COc4ccccc4C)o3)nc2C#N)CC1	.	.	.	-29.7	.	.
O=C(NCCN1CCOCC1)c1cc(-c2cccs2)on1	62.1%	0.7%	9.28µM*	-5.6	56.6*	20.4*
CCCCn1c(N)c(N(CCC(C)C)C(=O)CC2CCCC2)c(=O)[nH]c1=O	-0.6%	0.2%	3.2%	-21.5	.	.
O=C(N/N=C/c1cc(O)ccc1[N+](=O)[O-])c1ccc2c(c1)OCCO2	62.0%	12.8%	273.9%	30.6	-15.2	14.8*
COc1cc(C=C(c2nc3ccccc3s2)c2nc3ccccc3s2)ccc1O	-18.5%	?	?	?	10.4	22.6*
Cc1cccc(CNC(=O)CS(=O)(=O)c2cccc3nsnc23)c1	.	.	.	6.8	.	.
CCc1cccc(C)c1NC(=O)CN1C(=O)c2cccc3cccc1c23	.	.	.	-8.8	.	.
